From PubChem
Shiga inhibitor: Shiga toxin inhibition; Vero cells, Shiga toxin protein synthesis inhibition reporter; inhibition, % at 38.7 µM; actives 9.2% (n = 290,000); AID 2315; in the data active = inhibition mostly above about 28%, no sharp cut-off; inactive = mostly below about 43%; note: 0% is about no effect
Pf growth 48h: inhibits P. falciparum growth in the first generation, 48 h. AID 504832. Potency, µM (series often up to 28.7 µM), without a hit: top-dose activity change, negative = inhibition, usual class: inhibitors. actives 5.9% (n = 310,000). P. falciparum luciferase growth in erythrocytes, 48 h; note: potency is the fitted concentration of half-maximal effect; % is set by controls: 0 for no effect and ±100 for the full control effect
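Growth was read as firefly luciferase luminescence after a 48 h, 37 C, 5% CO2 exposure of compounds to reporter-bearing P. falciparum cultures (0.1% parasitemia, 2% hematocrit final) in Albumax-supplemented RPMI 1640.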
Cycloheximide cs: counter-screen hit for Shiga toxin inhibitors, cycloheximide; cell reporter, cycloheximide protein synthesis inhibition counterscreen; max response, %; actives 12% (n = 300,000); AID 2314; in the data active = max response mostly above about 13%, no sharp cut-off; inactive = mostly below about 14%; note: read at 38.3 µM for the half of the compounds with a filed dose; 0% is about no effect
Sm TGR inh: blocks Schistosoma mansoni thioredoxin glutathione reductase. Q962Y6. AID 485364. actives 3% (n = 360,000). purified TGR, DTNB reduction, TNB absorbance 405 nm. Potency, µM (doses to about 114 µM), inactives show top-dose activity change, negative = inhibition, usual class: inhibitors; note: potency is the fitted concentration of half-maximal effect; % is set by controls: 0 for no effect and ±100 for the full control effect; nearly all actives have a fitted effect of over 60% in size
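TGR 20 nM + NADPH 100 uM (dispensed conc.), cpd preinc 15 min RT; start with NADPH (500 uM addition) then DTNB (15 mM addition). Kinetic TNB absorbance, 405 nm filter. Four-parameter Hill fit across titration.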
Pf growth 96h: P. falciparum growth inhibition at 96 hours | P. falciparum luciferase reporter growth, 96 h | actives 6.9% (n = 320,000) | Potency, µM (top dose mostly 28.7 µM), inactives show top-dose activity change, negative = inhibition, hits mostly inhibitors; note: potency is the fitted concentration of half-maximal effect; % is set by controls: 0 for no effect and ±100 for the full control effect
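96 h incubation, 37 C, 5% CO2, of luciferase-reporter P. falciparum-infected RBCs (2% hematocrit, 0.05% parasitemia final) with test compounds; endpoint luminescence.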
NS1 inh: inhibitors of influenza NS1 protein function; actives 0.4% (n = 270,000); Potency, µM (highest dose often 46.1 µM), without a hit: at the highest dose activity, positive = more growth; calls by dose curve; note: potency is the fitted concentration of half-maximal effect; actives are rising curves; nearly all actives have a fitted effect of over 50% in size
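Compounds were scored for reversing the slow growth caused by influenza A NS1 in S. cerevisiae, measured by optical density at 600 nm. Assay medium contained 2% galactose at pH 6.0; NS1-free yeast of the same strain were the positive control.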
The depositor's hits bear a star; ? = inconclusive; . = no result shown; + = active, no number; ! = not active in a repeat; [ ] = remark or other dose. In the library only some 21% were active in any assay of this set; here they are far more common. Unless noted, calls come from the whole dose curve; as a rule, active = well fitted curve in the direction sought with a large enough effect; inconclusive = small, poorly fitted or top-dose-only effect, or another doubt; inactive = no such curve, though single readings can be large; an effect the other way counts as inactive or inconclusive.

SMILES	Shiga inhibitor	Pf growth 48h	Cycloheximide cs	Sm TGR inh	Pf growth 96h	NS1 inh
CCc1cccc2c(C(=O)COC(=O)/C=C/c3ccccc3OC)c[nH]c12	20	?	-1	-3%	13µM*	16%
CCCn1c(C)cc(C(=O)CN2C(=O)c3cccc(N)c3C2=O)c1C	14	59%	17*	1%	.	3%
COc1ccc(/C(N)=N/OC(=O)c2cccc([N+](=O)[O-])c2)cc1	26	.	1	-3%	?	-4%
CC1(C)Cc2c(ccc3ccccc23)/C(=C/C#N)N1	-24	0%	1	45µM*	0%	15%
Cn1c(=O)c2c(nc(Br)n2Cc2ccc3ccccc3c2)n(C)c1=O	-19	.	-4	-26%[11.4 µM]	5.2µM*	-5%
Cc1ccccc1OCCSc1nc2ccc(NC(=O)c3ccccc3)cc2s1	.	.	.	1%	.	.
Cc1ccc(-n2nc3c(N4CCC(C(=O)NC5CCC(C)CC5)CC4)nnc(C)c3c2C)cc1 (stereo not drawn)	.	.	.	0%	.	.
Cc1ccc2nc(-c3cc(NC(=O)c4ccc5c(c4)OCCO5)ccc3Cl)oc2c1	.	.	.	-6%	.	.
O=C(COc1cc(Cl)ccc1Cl)N1CCNC1=O	.	?	.	-8%	23%	.
O=C(COc1cc(F)ccc1[N+](=O)[O-])Nc1ccc(N2CCOCC2)cc1	-1	?	9	45µM*	?	.
COc1ccc(N2CCN(C(=O)C(=O)c3cn(CC(=O)N4CCOCC4)c4ccccc34)CC2)cc1	3	10%	-3	-13%	0%	-16%
Fc1ccc(Br)cc1C1C=C(c2cccnc2)Nc2ncnn21 (stereo not drawn)	-13	.	0	26%	7%	-126%
O=C(Nc1ccc(C(F)(F)F)cc1)c1ccc2ncsc2c1	156*	117%	35*	-14%	127%	-1%
CCOC(=O)C1C(=O)OC(C)(C)C1C(C)C(=O)c1ccccc1 (stereo not drawn)	-11	17%	-2	5%	.	?
Cc1nnc(N=c2ssnc2Cl)o1	.	-6%	.	28µM*	36%	.
COc1ccccc1CNC(=O)c1nn(C)c2c1CS(=O)(=O)c1ccccc1-2	-4	-1%	7	0%	-1%	1%
Cc1ccc(OP(N)(=O)Oc2ccc(C)cc2)cc1	42	?	7	9%	5.9µM*	.
CCOc1ccc(S(=O)(=O)N2CCCCC2)c2ccccc12	10	-11%	2	8%	?	-127%
COc1ccc2c(c1)CCC/C2=N\NC(=O)c1ccoc1C	+	70%	86*	-12%	15%	21%
COc1ccc(-n2c(-c3ccc(C)cc3)nc3ccccc3c2=O)cc1	58*	0%	32*	13%	?	-4%
COc1ccccc1CNCCSc1nnnn1C	.	.	.	1%	.	.
CCCCN1c2ccccc2N(CCCO)c2cc(C)nnc21	23	?	14*	6%	?	-248%
CCOc1cccc(=O)c2c(C)n(Cc3ccco3)c(C)c12	10	9.3µM*	5	40µM*	?	12%
Cc1ccc(C)c(Cn2c(=O)c3c(nc4n3CCN4Cc3ccco3)n(C)c2=O)c1	74	8.3µM*	-2	-13%	?	-8%
COc1ccc(-c2csc3nc(C)nc(N4CCC(C)CC4)c23)cc1OC	-6	-6%	0	7%	-22%	.
SMILES	Shiga inhibitor	Pf growth 48h	Cycloheximide cs	Sm TGR inh	Pf growth 96h	NS1 inh
O=C(OCC(=O)N1CCc2ccccc21)c1n[nH]c(=O)c2ccccc12	.	23%	.	4%	11%	.
Cc1ccc(NC(=O)c2cc(C)nc3ccccc23)c(C)c1	.	?	-2	-20%	-25%	5%
CCCC(=O)Nc1nnc(/C=C/c2ccc(OC)cc2)s1	21	-3%	19*	0%	-9%	1%
COc1cc(CN2CCCCCC2)c([N+](=O)[O-])cc1OC	-14	0%	-1	-2%	73%	7%
Cc1cc(N2C(=O)C3CCCN3C2c2cccc(Cl)c2)no1 (stereo not drawn)	2	9%	-2	-22%	4.7µM*	2%
CN(C)S(=O)(=O)c1ccc(C(=O)Nc2nnc(SCC(=O)NCC3CCCO3)s2)cc1 (stereo not drawn)	-19	4%	-4	-9%	?	4%
CC(C)N1CCC(N2CCN(Cc3ccc(-c4ccc(Cl)cc4)o3)CC2CCO)CC1 (stereo not drawn)	7	2.3µM*	2	13µM*	?	-7%
COc1ccc(CCn2c(N)c(C(=O)NCc3ccco3)c3nc4ccccc4nc32)cc1OC	18	5.2µM*	12	16µM*	18%	9%
Cc1ccc(Nc2nc(-c3ccc(S(=O)(=O)N4CCCC4)cc3)cs2)cc1C	23	1.9µM*	-2	-4%	1.7µM*	?
C=CCn1c(O)c(N=NC(=O)CNC(=O)/C=C/c2ccco2)c2ccccc21	-8	26%	-1	18µM*	38%	?
COc1cc(OC)c(OC)cc1/C=C/C(=O)c1ccc(NS(=O)(=O)c2ccc(C)cc2)cc1	11	9.3µM*	-3	-4%	13µM*	?
Cc1ccc(/C=C/c2onc(C)c2S(=O)(=O)N2CCC(C(=O)N3CCOc4ccc(C)cc43)CC2)cc1	.	.	.	1%	.	.
Cc1ccc(C(=O)OCC(=O)c2ccc(Cl)s2)s1	83*	118%	53*	10%	.	-6%
COc1ccc(-c2cn3cc(C(F)(F)F)cc(Cl)c3n2)cc1	80*	33%	56*	1%	67%	-7%
COc1cccc(NC(=O)c2oc3ccccc3c2NC(=O)COc2ccccc2C)c1	.	.	.	-2%	.	.
Cc1ccc(-n2ncc3c(NCCCN4CCCC4=O)ncnc32)c(C)c1	-5	?	-3	-4%	?	-2%
CC1CC(C)CN(C(=O)c2cc3cc(Br)cc(Br)c3o2)C1 (stereo not drawn)	41*	-5%	31*	-7%	0%	.
Cc1ccc(NC(=O)c2ccccc2-c2ccc(C(F)(F)F)cc2)cc1S(=O)(=O)N1CCOCC1	-5	?	-2	2%	?	-5%
Nc1c(C(=O)N/N=C/c2cccnc2)oc2nc(-c3ccccc3)cc(-c3ccco3)c12	-5	?	1	?	?	6%
Cc1cc(C)n(-c2ccc(C(=O)Nc3cccnc3)cc2)n1	5	-5%	8	0%	0%	-1%
CCOc1ccc(S(=O)(=O)n2ccc(C)n2)c2ccccc12	-7	10µM*	5	2%	?	1%
